The panel holds about 83,000 compounds, 20% with a hit somewhere; the sample as a whole holds those more often.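 Results are percent growth after 48 hours of single-concentration exposure. 100 means growth as in untreated cells, lower positive values show inhibition; negative values down to -100 show cell death.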 Activity calls are given as the source filed them. The calls were made as follows: active = growth percent below 10; inactive = the rest.
system: HL-60(TB) leukemia; assay: NCI-60 one-dose screen, 48 h (100 = growth as untreated, 0 = no growth, -100 = all killed); conditions: 10 µM unless noted

| Compound | growth |
| --- | --- |
| COc1cc(C(=O)N(C(C)C)C2CCCCC2)cc(OC)c1OC | 96.7% (inactive) |
| COc1ccc(C(=O)C/C(=C\c2ccc(O)c(OC)c2)C(=O)NN)cc1 | 66.4% (inactive) |
| O=C(CSc1nccc(Nc2cccc3ccccc23)n1)c1ccc(Cl)cc1 | 99.2% (inactive) |
| CCOc1ccc2c(c1)/C(=C\C=C\C1CC(C)C3CC(OCC)CCC3N1CC)CC(C)N2CC (stereo not given) | -35.7% (active) |
| Cc1[nH]n(C(N)=S)c(=O)c1N=Nc1ccc(S(=O)(=O)Nc2ccncn2)cc1 | 103% (inactive) |
| CCN(C(=O)CN1CCN(c2cc3c(cc2F)c(=O)c(C(=O)O)cn3CC)CC1)c1nc(-c2ccccc2)cs1 | -39.2% (active) |
| COc1ccc(C(OCC2OC(n3ccc(NC(=O)c4ccccc4)nc3=O)C(O)C2O)(c2ccccc2)c2ccccc2)cc1 (stereo not given) | 22.9% (inactive) |
| CN1CCN(c2ccc(C(=O)Nc3n[nH]c4ccc(Cc5cc(F)cc(F)c5)cc34)c(NC3CCOCC3)c2)CC1 | -57.1% (active) |
| C1=CC2=CC=C3C=CC=C4C(c5nc6c7ccccc7c7ccccc7c6[nH]5)=CC(=C1)C2C34 (stereo not given) | 111% (inactive) |
| C=C1CC2(OC1=O)C(=O)Nc1ccccc12 (stereo not given) | 31.6% (inactive) |
| N=C(N)c1ccc(-c2ccc(-c3ccc(Cl)cc3Cl)s2)nc1 | -35.7% (active) |
| Nc1nc(N)c2c(n1)NC(c1ccc(F)cc1)C1CCc3ccccc3C1=N2 (stereo not given) | 16.5% (inactive) |
| Oc1cccc2ccc(N/N=C/c3cc(CN4CCOCC4)c(O)c4ncccc34)nc12 | 0.899% (active) |
| CCN(CC)CCSCCCNc1c(C)cnc2cc(Cl)ccc12 | 69.1% (inactive) |
| O=C(NC1CCC(Br)CC1)C1CCCC(S(=O)(=O)NC2CCCCC2)C1 (stereo not given) | 4.46% [25 µM] (active) |
| Cn1cc(-c2noc(-c3cn(C)c4ncc(F)cc34)n2)c2cc(Br)ccc21 | 93.8% (inactive) |
| O=C(O)c1cc([N+](=O)[O-])ccc1Cl | 104% (inactive) |
| CC(=O)c1cc2c(N)c(C(=O)Nc3ccccn3)sc2nc1C | 83.3% (inactive) |
| COc1ccc(Cl)cc1Nc1nc(C(F)(F)F)ccc1C(=O)N/N=C/c1ccc(N(C)C)cc1 | 85.4% (inactive) |
| COc1cccc(N2CCN(c3ncnc4cc[nH]c34)CC2)c1 | 71.3% (inactive) |

| Compound | growth |
| --- | --- |
| CCCCC[C@H]1C/C=C2/C(=O)C(Cl)=C[C@@H]2C/C=C\CCCC(=O)O1 | -9.03% (active) |
| NC(N)=NS(=O)(=O)c1ccc(Nc2ccc3nnc(-c4ccncc4)n3n2)cc1 | 95% (inactive) |
| Cc1ccccc1-c1cc(Cc2ccc(F)cc2)c(=O)[nH]n1 | 54.2% (inactive) |
| O=c1cc(C2NNC(=S)N2)c2ccc3ccccc3c2o1 (stereo not given) | 102% (inactive) |
| C=CCNc1nc(O)c(/C=C2\C=Nc3ncccc32)s1 | -14.5% (active) |
| O=C1/C(=C/c2ccccc2)CN(C(=O)C(Cl)Cl)C/C1=C\c1ccccc1 | -15.3% (active) |
| Cc1nc2ccccc2n1C(=O)C[C@@H]1NC(=S)NC1=O | 101% (inactive) |
| O=C(O)c1ccc(-n2cc(CNc3ccc(C(F)(F)F)cc3)c(-c3ccccc3)n2)cc1 | 89.2% (inactive) |
| Cc1cc(-c2ccc(N=Nc3c(S(=O)(=O)O)cc4cc(S(=O)(=O)O)cc(O)c4c3O)c(C)c2)ccc1N=Nc1c(S(=O)(=O)O)cc2cc(S(=O)(=O)O)cc(O)c2c1O | 119% (inactive) |
| COc1ccc2[nH]c(O)c(/C=c3/ccc4c(c3)N=C(c3ccc(C(F)(F)F)cc3)N=4)c2c1 | 94.4% (inactive) |
| CCCCCCCC/C=C\CCCCCCCCOc1ccccc1CC(=O)NCC[N+](C)(C)C | 67% (inactive) |
| COc1cc(/C=C/C(=O)/C=C/c2cc(OC)c3c(c2)OCO3)cc2c1OCO2 | 68.6% (inactive) |
| CCOC(=O)CSc1c(-c2ccccc2)c2cc(Cl)ccc2[nH]c1=O | 84.7% (inactive) |
| COc1cc2c(cc1OC)-c1c(oc3c4c(ccc3c1=O)OC(C)(C)C=C4)CO2 | 46.4% (inactive) |
| CCOC(=O)C1=C(CSC(=S)N(C2CCCCC2)C2CCCCC2)N(C)C(=O)NC1c1ccccc1 (stereo not given) | 15.3% (inactive) |
| COc1cc(C2=NN(C(C)=O)C(c3ccc(N(C)C)cc3)C2)cc(OC)c1OC (stereo not given) | 89.6% (inactive) |
| O=C(N/N=C/c1ccc(Oc2ccccc2)cc1)c1cnn2c1NC(c1ccccc1)C2 (stereo not given) | 78.6% (inactive) |
| COc1cc([C@@H]2c3cc4c(cc3[C@H](O)[C@H]3COC(=O)[C@H]23)OCO4)cc(OC)c1OC | -50.2% (active) |
| Cc1ccccc1NC(=O)Cc1csc2[n+]1C(=O)/C(=C/c1ccc([N+](=O)[O-])cc1)S2 | 103% (inactive) |
| COc1cc(-c2nn(-c3cccc(NC(=O)NCCNC(=O)c4cccc(C(F)(F)F)c4)c3)cc2-c2ccncc2)ccc1Cl | 16.8% (inactive) |

From PubChem BioAssay (NCI)
